This note sets out measurements from PubChem BioAssay (NCI).

Compounds without any hit were thinned out: in the full panel of roughly 83,000, 20% have a hit.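 Results are percent growth after 48 hours of single-concentration exposure. 100 means growth as in untreated cells, lower positive values show inhibition; negative values down to -100 show cell death.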 Unmarked numbers belong to inactive results. Calls of active or inactive are those of the source. How the source made its calls: active means growth percent below 10; inactive means the rest.

What all share (assay): NCI-60 one-dose screen, 48 h (100 = growth as untreated, 0 = no growth, -100 = all killed)
One assay relates to SR leukemia. Conditions: 10 µM unless noted.
Another assay concerns RPMI-8226 leukemia. As to conditions: 10 µM unless noted.
The test system of another assay is OVCAR-8 ovarian. Conditions: 10 µM unless noted.
A further assay deals with OVCAR-5 ovarian. Conditions: 10 µM unless noted.
For the next assay, the system named is OVCAR-4 ovarian. Conditions: 10 µM.
The next assay has as its system IGROV1 ovarian. As to conditions: 10 µM unless noted.
In a further assay the test system is OVCAR-3 ovarian. Conditions: 10 µM unless noted.
Another assay has as its system HS 578T breast. Conditions: 10 µM unless noted.
Another assay concerns NCI/ADR-RES ovarian. As to conditions: 10 µM unless noted.
The subject of a further assay is T-47D breast. Conditions: 10 µM unless noted.
In the next assay the test system is BT-549 breast. Conditions: 10 µM unless noted.
Another assay has as its system MDA-MB-435 melanoma. As to conditions: 10 µM unless noted.
The test system of another assay is SW-620 colon. As to conditions: 10 µM unless noted.
A further assay has as its system MCF7 breast. As to conditions: 10 µM unless noted.
For another assay, the system named is HCT-116 colon. As to conditions: 10 µM unless noted.
The subject of the next assay is HCC-2998 colon. Conditions: 10 µM unless noted.
The subject of a further assay is KM12 colon. Conditions: 10 µM unless noted.
A further assay relates to SK-OV-3 ovarian. As to conditions: 10 µM unless noted.

Regarding `Fc1cc2[nH]ncc2c2c3c(c(-c4cn[nH]c4)nc12)CCCC3`, the growth was 13.8% in the assay on SR leukemia; 1.77% (active) in the assay with RPMI-8226 leukemia; 4.78% (active) with OVCAR-8 ovarian; 4.24% (active) in the assay with OVCAR-5 ovarian; 16.1% in the assay on OVCAR-4 ovarian; 1.4% (active) in the assay with IGROV1 ovarian. The growth with OVCAR-3 ovarian is 7.22% (active); with HS 578T breast it was -3.3% (active); in the assay with NCI/ADR-RES ovarian, 34.7%; in the assay with T-47D breast, -19.3% (active); in the assay on BT-549 breast, -17.3% (active); in the assay on MDA-MB-435 melanoma, 5.22% (active). Moreover, the growth is 5.91% (active) with SW-620 colon; 3.02% (active) in the assay with MCF7 breast; 5.6% (active) in the assay on HCT-116 colon; 16.5% with HCC-2998 colon; 5.18% (active) with KM12 colon.

Consider `c1cc2ccc3cc2cc1CNCCN1CCNCc2ccc4ccc(cc4c2)CNCCN(CCNC3)CCNCc2ccc3ccc(cc3c2)CNCC1`, for which the growth in the assay on SR leukemia is 10.1%; in the assay on RPMI-8226 leukemia, 7.69% (active); with OVCAR-8 ovarian it was 69.3%; in the assay on OVCAR-5 ovarian, 0.497% (active); in the assay on OVCAR-4 ovarian, -7.14% (active); with IGROV1 ovarian, 21.9%. The growth was -1.21% (active) in the assay with OVCAR-3 ovarian; 48.4% in the assay on HS 578T breast; 99% with NCI/ADR-RES ovarian; -6.97% (active) in the assay with T-47D breast; 97.3% with BT-549 breast; -5.25% (active) with MDA-MB-435 melanoma. Further, the growth in the assay on SW-620 colon is 23.4%; in the assay with MCF7 breast, -5.39% (active); in the assay on HCT-116 colon it was 5.35% (active); in the assay on HCC-2998 colon it was 19.2%; in the assay on KM12 colon, -15.5% (active).

Consider `O=C(O)c1ccccc1C(F)(F)F`, for which the growth is 92.4% with SR leukemia; 59% in the assay with RPMI-8226 leukemia; 105% in the assay on OVCAR-8 ovarian; 97.2% in the assay with OVCAR-5 ovarian; 101% with OVCAR-4 ovarian; 93.1% in the assay with SK-OV-3 ovarian. Besides, the growth in the assay with HS 578T breast was 89.7%; with NCI/ADR-RES ovarian it was 80.8%; in the assay on T-47D breast, 76.5%; in the assay with MDA-MB-435 melanoma it was 107%; with SW-620 colon, 98.7%; with MCF7 breast it was 92.8%. In addition, the results for the growth in the assay with HCT-116 colon and with KM12 colon were 91.2% and 96.3%, respectively.

For the compound `NS(=O)(=O)c1ccc(CCN2C(=O)/C(=C\c3ccccc3)C=C2c2ccc(Cl)cc2)cc1`, the growth in the assay with SR leukemia is 103%; in the assay with RPMI-8226 leukemia it was 98.3%; in the assay with OVCAR-8 ovarian, 98.2%; in the assay on OVCAR-5 ovarian, 99.4%; with OVCAR-4 ovarian, 95.4%; in the assay with IGROV1 ovarian, 91.9%. Also, the growth is 96.9% in the assay with OVCAR-3 ovarian; 93.9% with HS 578T breast; 107% with NCI/ADR-RES ovarian; 88.9% with T-47D breast; 96.4% in the assay with BT-549 breast; 99.8% with MDA-MB-435 melanoma. In addition, the growth is 99.2% in the assay on SW-620 colon; 81.2% with MCF7 breast; 96.5% in the assay with HCT-116 colon; 105% with HCC-2998 colon; 99% in the assay on KM12 colon.

Take `Cn1cc(-c2nnc(-c3cn(C)c4ncc(Br)cc34)s2)c2cc(Br)ccc21`: the growth with SR leukemia was 100%; in the assay with RPMI-8226 leukemia, 87.4%; in the assay with OVCAR-8 ovarian, 96.1%; in the assay with OVCAR-5 ovarian, 88.6%; in the assay on OVCAR-4 ovarian it was 93.8%; in the assay on IGROV1 ovarian it was 73.9%. Besides, the growth is 100% with OVCAR-3 ovarian; 89.3% in the assay on HS 578T breast; 102% in the assay on NCI/ADR-RES ovarian; 67.6% in the assay on T-47D breast; 96.2% in the assay with BT-549 breast; 92.1% in the assay on MDA-MB-435 melanoma. The growth in the assay with SW-620 colon was 96.4%; in the assay on MCF7 breast it was 74.1%; with HCT-116 colon, 96.4%; in the assay on HCC-2998 colon, 103%; with KM12 colon it was 94.6%.

In the case of `CSc1nc2c(c(=O)n1C)C1(C(=O)N(Cc3ccccc3)c3ccccc31)c1c(nc(SC)n(C)c1=O)N2`, the growth is 104% in the assay with SR leukemia; 59.2% in the assay with RPMI-8226 leukemia; 85.5% with OVCAR-8 ovarian; 102% in the assay with OVCAR-5 ovarian; 99.5% in the assay on OVCAR-4 ovarian; 98% in the assay on IGROV1 ovarian. Besides, the growth with OVCAR-3 ovarian is 75.2%; in the assay on HS 578T breast, 97.9%; in the assay on NCI/ADR-RES ovarian, 95.2%; in the assay with T-47D breast it was 63.7%; in the assay on BT-549 breast, 104%; with MDA-MB-435 melanoma, 107%. The growth with SW-620 colon is 94.3%; in the assay on MCF7 breast, 82.6%; in the assay with HCT-116 colon it was 93%; in the assay with HCC-2998 colon, 99.6%; in the assay on KM12 colon, 87.9%.

With `Cc1ccc(-c2cn(C/C=C3\C=CN(S(=O)(=O)c4ccccc4)CC3)nn2)cc1`, the growth is 108% in the assay with SR leukemia; 102% in the assay on RPMI-8226 leukemia; 100% in the assay on OVCAR-8 ovarian; 120% in the assay on OVCAR-5 ovarian; 74.2% with OVCAR-4 ovarian; 104% with IGROV1 ovarian. In addition, the growth was 108% in the assay with OVCAR-3 ovarian; 97.2% with HS 578T breast; 99.6% in the assay with NCI/ADR-RES ovarian; 78.3% in the assay with T-47D breast; 96.1% in the assay with BT-549 breast; 101% in the assay on MDA-MB-435 melanoma. For the same compound, the growth in the assay on SW-620 colon is 102%; in the assay with MCF7 breast, 90.3%; with HCT-116 colon, 98%; in the assay on HCC-2998 colon, 109%; with KM12 colon, 101%.

Consider `Clc1ccc2nc(-c3ccc(-c4ccc(/C=N/NC5=NCCN5)cc4)s3)cn2c1`, for which the growth in the assay with SR leukemia is 8.33% (active); in the assay with RPMI-8226 leukemia, 53.5%; in the assay on OVCAR-8 ovarian, 102%; with OVCAR-5 ovarian, 107%; with OVCAR-4 ovarian it was 87.1%; with IGROV1 ovarian it was 94.6%. Moreover, the growth was 109% in the assay with OVCAR-3 ovarian; 92.6% with HS 578T breast; 99.3% in the assay on NCI/ADR-RES ovarian; 92.6% with T-47D breast; 91.6% with BT-549 breast; 101% in the assay with MDA-MB-435 melanoma. The growth was 29.7% with SW-620 colon; 79.4% in the assay on MCF7 breast; 86.8% in the assay on HCT-116 colon; 109% with HCC-2998 colon; 103% in the assay on KM12 colon.

`CC(C)(C)c1cc(C(=O)Nc2cc3ccccc3cc2C(=O)NCCN)cc(C(C)(C)C)c1`: the growth is -58.9% (active) in the assay with SR leukemia; -47.8% (active) in the assay on RPMI-8226 leukemia; -37.1% (active) with OVCAR-8 ovarian; -58.4% (active) in the assay with OVCAR-5 ovarian; -81.6% (active) with OVCAR-4 ovarian; -55% (active) in the assay with IGROV1 ovarian. Also, the growth is -96% (active) with OVCAR-3 ovarian; -36.6% (active) in the assay with HS 578T breast; -62.3% (active) with NCI/ADR-RES ovarian; -69% (active) in the assay on T-47D breast; 82.2% in the assay on BT-549 breast; -88.3% (active) in the assay with MDA-MB-435 melanoma. The growth with SW-620 colon is -66.4% (active); in the assay on MCF7 breast, -85.6% (active); with HCT-116 colon, -91.8% (active); in the assay with HCC-2998 colon, -86.5% (active); in the assay on KM12 colon it was -94.5% (active).
